Z-score data for 108 sequences are collected here from PubChem BioAssay AID1508600 (Functional Genomics Laboratory (NCATS/FGL), 2020).

Hit rate of the full screen: of about 53,000 sequences, about 3,700 (7%) were called active. Many of the other results were omitted from the sample, so actives are more common in it than they were. A number with no mark means an inactive call.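 Rule for the calls: active = gene knockdowns whose robust z-score for IL-1 alpha signal is at least 2 or at most -2, so actives lie on both sides; inactive = the rest.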

A short description of this experiment: Components of the Cytosolic LPS Sensing Pathway: Gene Identification via Genome-wide siRNA Screen.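 Note: robust z of the log signal after scaling to non-targeting control siRNA wells of the plate.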 To be noted: RAW264.7 macrophages, IL-1a HTRF, actives lie on both sides, screened at 100 nM (by protocol), cells primed 5 h with Pam3CSK4 first. Put shortly:
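Supernatant IL-1a by HTRF from RAW264.7 cells primed with Pam3CSK4 (5 hours) and transfected with LipidA (24 hour) after 48h siRNA knockdown at 100 nM; cell viability checked with CellTiter-Glo.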
Turning to GGGUGGAAAAUUUCAGUUUTT against Ube2f, the z-score is -0.957.

GGCACUACAACGGAACUCATT against Slco5a1: the z-score is -1.82.

For the sequence GGCACUGUUCGGCAAGAAGTT against Trappc5, the z-score is -2.1 (active).

Regarding GCUGUAAGGAGGAACUUCUTT against Btg1, the z-score was -1.03.

For GGUAAUGAAUAGGAAACUCTT against Ostm1, the z-score was -0.773.

Consider GCUGUGAAAACGCAGUUACTT against Ccser2, for which the z-score was 1.77.

GGCAUAUGAUGAUAAGUAATT against P2ry14: the z-score was 0.691.

With GCAGAAGCCUGUGGGAUCUTT against Tex43, the z-score was -0.102.

GCUAAGUUCCAAGGCGACCTT against Serpinh1: the z-score was 2.77 (active).

On to GCCAUAGGCUCAUCUUUACTT against Ankib1, for which the z-score was -1.61.

Consider GCCAGAAAAGUACCACCAGTT against Slc35f4, for which the z-score is -1.15.

Consider CGAAACUUACCAGGAGUCGTT against Ttyh2, for which the z-score is -2.31 (active).

Regarding GCAUGUCUCAACUAAGGACTT against Upk3b, the z-score is 1.03.

For the sequence GGGUAGCUACGAAGAGGAATT against Ros1, the z-score is 1.72.

GGUUGUGGACACAUCCAAATT against Aacs: the z-score is 2.08 (active).

As for GGCACACAAACAAUUGGUATT against Rrp36, the z-score is -0.318.

For the sequence GGAGACUGAGGAAGAAUCUTT against Atcay, the z-score is -0.302.

Turning to GACUGAACAGAUCUACUCUTT against Klra7, the z-score is -0.413.

In the case of GGUCCUGGACAAAGUGUUUTT against Tubgcp5, the z-score was 2.48 (active).

For the sequence GGUUAGAGAUCUUUUGAAATT against St14, the z-score was -0.333.

Turning to GCAAAUAUUGGCCACUCUCTT against Prpf19, the z-score was -0.523.

For GCUCCGAAGAGCUAAUACUTT against Tmem25, the z-score was 0.944.

As for GGAAGACUAGGAGAGACGGTT against Pqlc3, the z-score is -0.739.

As to GCUAGGUUGGAUAUAUAUGTT against Mypn, the z-score is -0.0247.

As for GAAGUCUGUGACCAGUUCCTT against Fgf2os, the z-score was 0.735.

Regarding GCAAUGGAACUAUUAUUCATT against Cd28, the z-score was 2.48 (active).

Turning to CCUCAUUGGUUUGACCCAGTT against Hsd17b6, the z-score was 0.172.

On to GCAGUAUGAGGUAAAUUAUTT against Amer3, for which the z-score was 1.05.

With ACAAGAUUGGGAUCAUCUATT against Rpl23a, the z-score was 0.521.

In the case of GGUCUAUGAGAUGUUUUCUTT against Cyp2a4, the z-score is 2.78 (active).

For the sequence GGACAGCUUCAUCAAGCCUTT against Cep89, the z-score was -0.628.

Regarding GGGUUAUGAAGAAGCUCCUTT against Olfr1262, the z-score is -1.52.

Turning to GAAAAAAUGCCAGCUGUGGTT against Sec61b, the z-score was 0.379.

Regarding GGCUUCUAUUGCCAUAAUGTT against Olfr380, the z-score was 0.568.

In the case of CGGUGACAUUUGUGAAACUTT against Smn1, the z-score is -2.05 (active).

Turning to GGAAGAAAAAAAAUCUCCATT against Frmd3, the z-score was 0.577.

Take CGACCAUACGAAUGCGGCATT against Zfp865: the z-score is 0.498.

For the sequence CCUACAAACCAGAAGAGGUTT against Akr1c19, the z-score is 0.285.

In the case of GAUACAGAAUGUCUCAUCCTT against Olfr1128, the z-score is 0.307.

As for GAGGUUUGGCAGAAGUGCATT against Npff, the z-score was -1.95.

For GCGACACAUUCGAUCUCAGTT against Mecom, the z-score was 4.11 (active).

As to GGCUUUUUGUCUAACAAGUTT against Trappc13, the z-score was 0.23.

For the sequence GGCUAUCUACCAUUAUAUGTT against Ifit2, the z-score is -0.607.

Consider CGAUUCAUUCAGUUUGUAATT against Terb1, for which the z-score was -0.631.

For the sequence GGGACAAAAACACAUGUACTT against Kif5c, the z-score was 0.773.

Take GCUGAAUACAACGUGAGAUTT against Tdh: the z-score is -4.05 (active).

With GCGGCAGAUCUUCGAUUUCTT against Nkain1, the z-score is 0.168.

GGCAUUGCUGGACUUUGAATT against Mvp: the z-score is -1.71.

Consider GGCGAAAAUUACUCGAAAGTT against Penk, for which the z-score was 0.941.

As for GGUCAAAGUGUAACUUGUUTT against Rwdd4a, the z-score was -0.0956.

For the sequence GGAACUGGAAGAGAAUGAGTT against Sdc4, the z-score is 0.862.

As to GGACUUGAAAGACGAGAUATT against Cyp19a1, the z-score was 0.31.

On to GGUCUCAGCAAUCUGUUCCTT against 1700029I15Rik, for which the z-score was -2.15 (active).

For GGAGAGAAACUGCGUGUAATT against Sla, the z-score is 1.46.

Turning to GGCCUCAAAUACCAUAACATT against Zfp941, the z-score was 0.000237.

As to CCUCAUAGCCAGUCUUUUUTT against Pafah2, the z-score is -0.553.

As for GGCAUUAUGAGCAUCUCGGTT against Tnfrsf11a, the z-score was -0.394.

In the case of GGUCAUGGAUGUCACAGAGTT against Mink1, the z-score is -2.17 (active).

Turning to CCUGAUCAUGUUGAAGGAATT against Ktn1, the z-score is 0.256.

For GGCAUGUCCAAGGAAUACUTT against Snrpg, the z-score is -1.4.

As for UGUCAACUGACUGUAGUAATT against Zmynd12, the z-score is 1.66.

GGGAUUGGAAGAGAAAUGGTT against Hsd11b1: the z-score is 0.362.

For GGAGCUCAAGAACAGGAUGTT against Clec3b, the z-score was -0.0394.

In the case of “GGCUAAAGGAAACUCACCUTT against Duoxa2”, the z-score is -3.33 (active).

For GCAGACAGAUCGCUUCAACTT against Dok4, the z-score was -0.882.

Regarding CCAGAGUACAGUGUAGUCATT against Hspb6, the z-score is 0.508.

For CCUUGAUCUACAUAGAACCTT against Olfr177, the z-score is 0.338.

For the sequence GGUUAAUGAGCUCUGUAAATT against Pknox1, the z-score was -0.508.

Take GGGAUGUUUAGGUCACCUUTT against 4933434M16Rik: the z-score is -2.35 (active).

Turning to GCUGCUAUGACCUAUGGCATT against Sptlc2, the z-score is -0.543.

In the case of GGGCUACUCAAAGAAGAUATT against Galnt5, the z-score was -0.357.

With CCUAUGAGGAGGUACUAAATT against Itih1, the z-score is -0.0512.

On to GGGCUUUCUCCAAUCGUAATT against Gm4876, for which the z-score was 0.603.

Consider GCAACUUUAAUGACAGCGUTT against Moxd1, for which the z-score is -0.211.

In the case of GGUGAUGCCUGUGAAGACATT against Il3ra, the z-score is 2.04 (active).

Take GGAAUGCAGAAAUGAAAAATT against Olfr1234: the z-score is -0.909.

On to GACAUAUUUGGGUUUCUAATT against Vmn1r15, for which the z-score is -0.645.

As for CCAAGAGUUGUCAAUAUAATT against Crisp3, the z-score is 0.768.

Take GGCAGUAUGAGAGGUAUUUTT against Entpd7: the z-score was 0.345.

As for GGAACCUAUUUUUUCGUAUTT against Gen1, the z-score was -0.322.

For the sequence GCAGAGUGCUCGUAGAGUGTT against Heatr5a, the z-score was 0.96.

In the case of GGAGAGGUCAGAUAGAAAUTT against Zbtb41, the z-score is -2.29 (active).

As to CGCGAGGUCUUCGAAAGAATT against Siva1, the z-score is -0.884.

On to GGAGUUUGGGAACACUUUGTT against Apoc1, for which the z-score was 0.617.

CGUUUCAACAAGCUCGUGUTT against Rbmxl2: the z-score is 1.02.

With GGGUUUCUGACCCUUGGUUTT against Vmn1r220, the z-score was -1.42.

GGCCAGCAAUAAAACUGUCTT against Max: the z-score was -0.326.

For GGCCAAACUAAUGUUUUUCTT against Prox2, the z-score is -0.594.

On to GGACUUGAUGACAGUGAAUTT against Strada, for which the z-score was -2.27 (active).

For CCACUCAUUGUUCAUGGAATT against Olfr1490, the z-score was 0.798.

For the sequence GGAUCUACGUAGCAUUUCATT against Mis12, the z-score was 0.237.

In the case of GGCGGAAAAAAAAGUAAUATT against Crebzf, the z-score was 0.926.

Turning to GGCUGUGGAAGUGCAGAACTT against Dnmt3a, the z-score was -2.53 (active).

On to GGCAAAGAUUCCAAAAGAGTT against Bsdc1, for which the z-score is -1.59.

Take GGCUAUGCUUCUUUCCUUUTT against Cfhr1: the z-score was 0.846.

On to GGAUUUGAGUGGUAAUGAATT against Tm2d1, for which the z-score was -2.2 (active).

For the sequence GCAAGCUAGAGAAAAUCAGTT against Serpinb3b, the z-score is -0.231.

For the sequence CCGCCUAAAUGACUUGACATT against Fbxw14, the z-score is -1.1.

In the case of GGACAAUUGCCUUUUGACATT against Thbs3, the z-score is 0.146.

For the sequence GCAACACGGCGGAAUAAAGTT against Washc1, the z-score is -0.336.

Consider GCCAUUUCUUAUCAAGUGGTT against Laptm4a, for which the z-score is -2.63 (active).

For CGUAGCACUUCUUCUCUUATT against Dync1li2, the z-score is 0.484.

On to GAUGCCCAAUGUGCAAAUGTT against Defa-rs12, for which the z-score is 1.06.

For the sequence GGCUCAAUAAAAUGAAGUGTT against Elovl2, the z-score is 2.03 (active).

For CGUUACGUAAAUCUUGUGATT against Sstr2, the z-score was 0.227.

For the sequence GGUUUAACUGUAGCAUAAGTT against Pde12, the z-score is -0.0106.

For the sequence GGCUUCCAAGCCUAAAGCUTT against H1f3, the z-score was -0.266.

Take GCCUAAGUUCUAGCAAAAUTT against Spata31d1d: the z-score was 0.514.
